The values that follow come from PubChem BioAssay AID430 (Sanford-Burnham Center for Chemical Genomics, 2006).

In all, about 63,000 compounds went through this assay and about 1,100 (1.7%) were called active. Shown is part of a subset that was picked to be rich in actives. Entries with a potency or affinity are not part of this list. A number with no mark means an inactive call. Rule as the data show it: active = cytotoxicity above about 50%; inactive = the rest.

A short description of the test: HPDE-C7 pancreatic duct cell viability loss – fluorescence, HTS (AID 430).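 Also: cells exposed to compound for 48 hours before viability readout; 0% = vehicle and 100% = reference cytotoxic drug.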 The following applies: HPDE-C7 pancreatic duct cells viability, at 10 µM, hits give high values.
As for `CC1=C(C(=O)OCc2ccccc2)C(c2ccco2)C2=C(CC(C)(C)CC2=O)N1` (stereo unspecified), the cytotoxicity was 22.7%. On to `COc1ccc(S(=O)(=O)n2nc(OC(=O)c3c(-c4ccccc4Cl)noc3C)cc2N)cc1`, for which the cytotoxicity was 63.1% (active). As to `COc1ccc(C)cc1NC(=O)c1nnn(Cc2cc(C)ccc2C)c1N`, the cytotoxicity was 7.5%. For `Cc1cc(C(=O)N2CCN(c3ncccn3)CC2)c(C)o1` the value was 2.2%. Turning to `CCOc1cccc2cc(-c3nnc(-c4ccccc4)o3)c(=O)oc12`, the cytotoxicity is -14.9%. For `O=C(Cn1c(=O)n(-c2cccc(Cl)c2)c(=O)n1CC(=O)N1CCCCC1)N1CCCCC1` the value was 1%.

Regarding `Cc1ccc(C)c(S(=O)(=O)c2c(N)n(/N=C/c3ccco3)c3nc4ccccc4nc23)c1`, the cytotoxicity is 33.6%. As to `Fc1cccc(CSc2ncnc3c2oc2ccccc23)c1`, the cytotoxicity is 12.4%. For `Cc1cccc2cc(C#N)c(SCC(=O)N3CC(=O)Nc4ccccc43)nc12` the value was 53.4% (active); for `O=C(NCC1CCCO1)C1CC(=O)N(c2ccc(F)c(Cl)c2)C1` (stereo unspecified), 3.4%. As for `O=C(Nc1ccc(F)cc1)N1CCN(C/C=C/c2ccccc2)CC1`, the cytotoxicity is 11.6%. For the compound `COc1ccc(S(=O)(=O)Nc2nc(C(F)(F)F)cs2)cc1`, the cytotoxicity was -2.3%. With `Cc1cc(C)c2nc(N3CCCN(C(=O)c4ccco4)CC3)c(C#N)cc2c1`, the cytotoxicity was 57.4% (active).

`COc1ccc(-c2[nH]ncc2-c2cnn(-c3ccccc3)c2)c(O)c1`: the cytotoxicity was -0.4%. `CC(C)(C)n1nnnc1C(c1cccs1)N(Cc1ccccc1)Cc1ccco1` (stereo unspecified): the cytotoxicity was -4.3%.

Consider `Cc1ccc(-c2cc(C(=O)N3CCN(c4ncccn4)CC3)c3ccccc3n2)cc1`, for which the cytotoxicity is 57.3% (active). The same measure for `Cc1ccc(-n2ncc3c(N4CCCC4)ncnc32)c(C)c1`: -2.3%. Turning to `Cc1ccc(C)c(N2CCN(C(=O)C3CCCN(S(=O)(=O)c4cnc[nH]4)C3)CC2)c1` (stereo unspecified), the cytotoxicity is -3.6%. Turning to `Cc1cc2n(n1)C(c1ccc(O)cc1)Nc1ccccc1-2` (stereo unspecified), the cytotoxicity was 7.9%. As for `CCc1nnc(NC(=O)c2c(O)c3cccc4c3n(c2=O)CC4)s1`, the cytotoxicity was 34.5%. For `CC(=O)N(CC(=O)Nc1nn(-c2ccccc2)nc1C(N)=O)Cc1ccccc1` the value was -8.2%; for `CCN(CC)c1ccc(NC(=O)c2cccc(OC)c2)c(C)c1`, 39.6%; for `CCOC(=O)c1ccc(-n2[nH]c(-c3ccccc3)cc2=O)cc1`, 66.3% (active). Turning to `Cn1c(C(=O)N2CCCC2)cc2c(=O)n(C)c3ccccc3c21`, the cytotoxicity was 14.1%. Turning to `Cc1ccc2c(c1)C(c1ccc(F)cc1)N(C(=O)C1CC1)CC(=O)N2` (stereo unspecified), the cytotoxicity was -2%. For `CS(=O)(=O)N(CC(=O)NCc1ccco1)Cc1ccc(Cl)cc1` the value was -9.3%. Turning to `Cc1ccc(SCc2[nH]nc3c2C(c2ccc(C)o2)C(C#N)=C(N)O3)cc1` (stereo unspecified), the cytotoxicity was 44.5%. In the case of `CCOc1cc2[nH]c(=S)n(CC3CCCN3CC)c(=O)c2cc1OCC` (stereo unspecified), the cytotoxicity is 4.2%. As for `Cc1cc2cc(C(c3nnnn3Cc3ccco3)N3CCc4ccccc4C3)c(=O)[nH]c2cc1C` (stereo unspecified), the cytotoxicity is -4.7%. `CCn1c(SCC#N)nc2c(c1=O)C1(CCCC1)Cc1ccccc1-2`: the cytotoxicity was 41.8%.

`CCn1[nH]c(=O)c(=Nc2c(C)n(C)n(-c3ccccc3)c2=O)cc1-c1ccc(Cl)cc1`: the cytotoxicity was -9.8%. As for `CCOc1ccccc1NC(=O)CN(c1nccs1)S(=O)(=O)c1ccc(N)cc1`, the cytotoxicity was -20.7%.

Turning to `CC(=O)N1CCc2cc(S(=O)(=O)CCC(=O)N3CCN(C(=O)c4ccco4)CC3)ccc21`, the cytotoxicity was 1.6%. Take `CCOC(=O)C1(C)NC(c2ccc(N(C)C)cc2)C2C(=O)N(CC)C(=O)C21` (stereo unspecified): the cytotoxicity was -12.4%. On to `O=C(O)c1ccc(NC(=O)C2CC=CCC2C(=O)O)cc1` (stereo unspecified), for which the cytotoxicity was -3.4%. For `CCC1CCCCN1S(=O)(=O)c1ccc(C(=O)Nc2nnc(-c3ccccc3Cl)o2)cc1` (stereo unspecified), the cytotoxicity was 67.6% (active). In the case of `COc1ccccc1CNC(=O)C1CCCN(S(=O)(=O)c2c(C)[nH]c(=O)[nH]c2=O)C1` (stereo unspecified), the cytotoxicity was -20.9%. For `COc1ccc(C(=O)CSc2nnc(-c3ccco3)n2C)cc1`, the cytotoxicity is -10.7%.

Take `Clc1ccccc1Cn1nnc2c(Nc3ccccc3)ncnc21`: the cytotoxicity was -6.8%. On to `Cc1ccc(SC/C(O)=C(\C#N)c2nc3ccccc3s2)cc1`, for which the cytotoxicity is 79.2% (active).

Regarding `O=C(Nc1nccs1)c1ccc(Br)o1`, the cytotoxicity is -3.3%.

Regarding `CSCc1nnc(NC(=O)c2ccc(S(=O)(=O)N(CC(C)C)CC(C)C)cc2)o1`, the cytotoxicity was 62.4% (active). The same measure for `CCCCNC(=O)c1sc(=S)n2c1[nH]c(=O)c1ccccc12`: 70.3% (active); for `Cc1c(C(=O)O)sc2ncn(C)c(=O)c12`: -7.5%. `CCOc1ccccc1N1CC(O)=C(c2nc3ccccc3s2)C1=N`: the cytotoxicity is 65.2% (active).

In the case of `COc1ccc(-c2c(C#N)c(SCc3c(C)noc3C)nc3c2C(=O)CC(C)(C)C3)cc1`, the cytotoxicity was -11%.

As to `c1ccc2c(c1)[nH]c1c(N3CCCC3)ncnc12`, the cytotoxicity was 0%. Take `CCOC(=O)c1cnn2c(C)cc(-c3ccc(F)cc3)nc12`: the cytotoxicity is -7.6%. Consider `O=C(O)C(CC(=O)N1CCOCC1)NCc1ccccc1` (stereo unspecified), for which the cytotoxicity was 5.6%. Turning to `c1ccc(-c2csc(Nc3cccnc3)n2)nc1`, the cytotoxicity was 3.7%.

On to `CCOc1ccc(-c2[nH]ncc2Oc2ccccc2OCC)c(O)c1`, for which the cytotoxicity is 53.9% (active). The same measure for `CC(C)N(Cc1ccccc1)S(=O)(=O)N(C)C`: -7.9%; for `C/C(=N\O)C1/C(=N/O)CC2C1C2(C)C` (stereo unspecified): -4.3%; for `Cc1nnc(NC(=O)c2cccc(F)c2)s1`: -2.4%. `O=C(NC1CCCCCCC1)c1c(O)c2ccccc2[nH]c1=O`: the cytotoxicity is -13.7%. Consider `CC1(C)CC(=O)C2=C(C1)N(c1cccc(O)c1)C1=C(C2)C(=O)CC(C)(C)C1`, for which the cytotoxicity was 59.8% (active). The same measure for `Cc1cc(C)c2nc(N)sc2c1`: 3.8%; for `CCOC(=O)Cc1csc(NC(=O)c2cccc(N3C(=O)CCC3=O)c2)n1`: -14.9%. Take `CCCCOc1ccc(C(=O)OC2CC(C)N(C)CC2C)cc1` (stereo unspecified): the cytotoxicity is 61.9% (active). Turning to `COc1ccc(C(=O)CCN2CCCCCC2)cc1`, the cytotoxicity is 19.8%. The same measure for `COC(=O)CC(=O)CSc1nc2c(cc1C#N)CCCCC2`: 10.3%. Consider `Cc1cc(C)n2nc(SCC(=O)NCc3ccco3)nc2n1`, for which the cytotoxicity is -20.4%. On to `Cn1nc(-c2ccc(Cl)cc2)c2cc(C(=O)NCCCN3CCOCC3)sc21`, for which the cytotoxicity is 8.3%. Consider `Cc1cc(=O)n2[nH]c(C)c(-c3ccccc3)c2n1`, for which the cytotoxicity was -5%. As to `CCNc1ccc(C(=O)OCC)cc1NC(=O)c1cccc(S(=O)(=O)N2CCOCC2)c1`, the cytotoxicity is 1.8%. For `CCN(CC)CCN1C(=O)C(=O)/C(=C(/O)c2cnn(-c3ccccc3)c2C)C1c1cccnc1` (stereo unspecified) the value was 0.2%; for `O=C(CSc1n[nH]c(-c2ccccc2)n1)c1ccc(O)c(O)c1`, -0.1%; for `Cc1ccc(-c2nnn(CC(=O)N(Cc3cccs3)C(C(=O)NC3CCCC3)c3ccco3)n2)o1` (stereo unspecified), 80.5% (active).

For `Cc1cccc(C#N)c1NC1=CC(=O)CC(C)(C)C1`, the cytotoxicity is -3.4%. Regarding `Cn1nc(-c2ccc(Cl)cc2)c2cc(C(=O)NCCCN3CCCC3)sc21`, the cytotoxicity is 69.7% (active). For `Cn1c(SCc2c(F)cccc2Cl)nnc1-c1cccs1` the value was -2.8%. On to `O=C(CSc1nnc(Cc2cc(=O)[nH]c(=O)[nH]2)n1-c1ccccc1)N1CCCC1`, for which the cytotoxicity is -9.2%. `CCOC(=O)c1[nH]c(C)c(C(=O)Nc2ccc(C)cc2C)c1C`: the cytotoxicity was 51.9% (active). For `COc1ccc(CCNC(=O)CSc2nnnn2-c2ccccc2OC)cc1OC` the value was 8%; for `OCCN(CCO)c1ncnc2c1sc1nc(N3CCOCC3)c3c(c12)CCCC3`, -3.9%.

Turning to `CC1=C(C(=O)N(C)C)C(c2ccc(Cl)c(Cl)c2)NC(=O)N1` (stereo unspecified), the cytotoxicity is -1.2%.

`COc1ccc(N2CCN(C(=O)c3ccc(CS(=O)(=O)c4ccc(OC)cc4)o3)CC2)cc1`: the cytotoxicity was -11.6%. Take `CCOc1ccc(-c2n[nH]c(C)c2-c2ccccc2OC)c(O)c1`: the cytotoxicity was -12.5%. For `Cc1nc(Sc2nnnn2-c2ccccc2)c(C#N)c(C)c1C`, the cytotoxicity is -11.7%. Turning to `COc1ccccc1OCc1nc(C#N)c(NCc2ccco2)o1`, the cytotoxicity was 3.4%.

On to `c1ccc(COc2ccc(Nc3ncnc4nc[nH]c34)cc2)cc1`, for which the cytotoxicity is -3.8%. Regarding `CCOc1ccc(CCNC(=O)C2CCN(c3nn4c(=O)cc(C)nc4s3)CC2)cc1OCC`, the cytotoxicity was -6.6%. As for `c1nc(N2CCN(Cc3ccc4c(c3)OCO4)CC2)c2[nH]cnc2n1`, the cytotoxicity is -4%. For the compound `c1coc(-c2nc(-c3ccco3)c(-c3ccco3)nc2-c2ccco2)c1`, the cytotoxicity was -9.1%. Take `O=c1oc2ccccc2c2c1ncn2-c1ccccc1`: the cytotoxicity was -17.3%. With `CCSC(SCC)[C@H](O)[C@@H](O)[C@H](O)[C@H](O)CO`, the cytotoxicity is 11.2%. The same measure for `CCC(C)NC(=O)C1c2cc(OC)c(OC)cc2C(=O)N(C)C1c1ccc(OC)cc1` (stereo unspecified): -7.8%; for `Cc1ccc(C(=O)NC(Cc2c[nH]c3ccccc23)C(=O)O)o1` (stereo unspecified): -0.1%. For the compound `CCC(Sc1nc2cc3c(cc2c(=O)n1Cc1ccco1)OCO3)C(=O)Nc1ccccc1OC` (stereo unspecified), the cytotoxicity was -11.3%. Take `COc1ccc(CNc2nc3c(c(=O)[nH]c(=O)n3C)n2Cc2ccccc2C)cc1`: the cytotoxicity is -5.5%.

For the compound `CCc1nc(NCC2CCCO2)c(C#N)c2c1COC(C)(C)C2` (stereo unspecified), the cytotoxicity was -11.3%. Regarding `Cc1ccc2c(c1)[nH]c1c(N3CCN(Cc4ccccc4)CC3)ncnc12`, the cytotoxicity was 82.2% (active).

For the compound `Cc1cc(C)n(-c2nnc3n2N=C(c2c[nH]c4ccccc24)CS3)n1`, the cytotoxicity is 51.3% (active).

As for `COc1ccc(-n2nnnc2SCC(=O)c2cccc(OC)c2)cc1`, the cytotoxicity was 6.3%. On to `O=C(CN1C(=O)c2ccccc2S1(=O)=O)N1CCN(Cc2ccc3c(c2)OCO3)CC1`, for which the cytotoxicity was -4.2%. On to `O=C(CCNc1n[nH]c(=O)[nH]c1=O)N1CCOCC1`, for which the cytotoxicity is -0.4%. As for `O=C(CCCSc1nc2ccccc2s1)NCc1ccco1`, the cytotoxicity is -2.9%.

As for `O=C1c2ccccc2C(=O)N1CCCc1nc(-c2cccnc2)no1`, the cytotoxicity was 6.9%.

`O=C(CN1C(=O)CSC1=O)NCc1ccccc1`: the cytotoxicity is 8.1%. For the compound `O=C(Nc1ccc(-c2nc3ccccc3o2)cc1)C1CCCO1` (stereo unspecified), the cytotoxicity was 2.5%. For `O=C(Nc1ccc(N2CCCCC2)cc1)c1ccc(F)cc1`, the cytotoxicity is 23.5%.
